The list is not random: actives were taken first. Their share in the collection is about 12%.
G9a inh: blocks human histone lysine methyltransferase G9a; Q96KQ7; Potency, µM (highest dose often 102 µM), hits mostly inhibitors; AID 504332; G9a H3K9 monomethylation, AlphaScreen, 2 h; hit rate 8.8% among 350,000; note: nearly all actives have a fitted effect of over 75% in size
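Quantitative HTS format: methyltransferase activity on a biotin-tagged H3K9 peptide is measured by AlphaScreen, using a rabbit anti-monomethyl-H3K9 antibody with streptavidin donor and anti-IgG acceptor beads. Final levels are 20 nM enzyme, 500 nM peptide, 20 uM SAM; 2 h RT.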
HP1b chromo inh: HP1-beta chromodomain-methylated histone interaction inhibition | P83916 | AlphaScreen HP1-beta / biotin-H3K9me3 peptide binding | Potency, µM (top dose mostly 114 µM), hits mostly inhibitors | hit rate 0.56% among 390,000 | AID 540317; note: nearly all actives have a fitted effect of over 70% in size
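Compound inhibition of the preformed complex between 50 nM HP1-beta and 50 nM biotinylated H3K9me3 peptide was read by AlphaScreen. Buffer was PBS pH 7.4 with 0.01% Tween-20. Incubations ran 30 min at room temperature, with 10 ug/mL donor/acceptor beads.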
TDP1 block: inhibitors of human tyrosyl-DNA phosphodiesterase TDP1; Q9NUW8; recombinant TDP1, AlphaScreen DNA substrate cleavage; Potency, µM (top dose mostly 130 µM), actives largely listed as inhibitors; hit rate 0.28% among 350,000; AID 485290; note: nearly all actives have a fitted effect of over 40% in size
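Signal: AlphaScreen proximity between streptavidin donor and anti-FITC acceptor beads on intact substrate. Reaction: Tdp1 1 nM, substrate 15 nM final, 5 min RT after 15 min compound preincubation.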
Sfp inh: blocks B. subtilis Sfp PPTase activity | AID 1490 | hit rate 3.5% among 310,000 | Potency, µM, most hits filed as inhibitors | Biochemical Sfp PPTase activity, qHTS | Q9F4F7;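 note: the enzyme is Sfp with the accession as filed and its product quenches rhodamine fluorescence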
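After 15 min at room temperature with compound, 15 nM Sfp received 5 uM rhodamine-CoA plus 12.5 uM BHQ-2-ybbR (50 mM Hepes pH 7.6, 10 mM MgCl2). Rate came from the fluorescence difference over 30 min, ex 525/em 598 nm.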
JMJD2A Tudor: blocks the human JMJD2A Tudor domain | Potency, µM (top dose mostly 114 µM), usual class: inhibitors | hit rate 4.4% among 390,000 | AID 504339 | AlphaScreen JMJD2A-Tudor / H3K4me3 peptide binding | O75164; note: nearly all actives have a fitted effect of over 50% in size
Target sequence (O75164 whole entry, looked up, the tested form may be a part): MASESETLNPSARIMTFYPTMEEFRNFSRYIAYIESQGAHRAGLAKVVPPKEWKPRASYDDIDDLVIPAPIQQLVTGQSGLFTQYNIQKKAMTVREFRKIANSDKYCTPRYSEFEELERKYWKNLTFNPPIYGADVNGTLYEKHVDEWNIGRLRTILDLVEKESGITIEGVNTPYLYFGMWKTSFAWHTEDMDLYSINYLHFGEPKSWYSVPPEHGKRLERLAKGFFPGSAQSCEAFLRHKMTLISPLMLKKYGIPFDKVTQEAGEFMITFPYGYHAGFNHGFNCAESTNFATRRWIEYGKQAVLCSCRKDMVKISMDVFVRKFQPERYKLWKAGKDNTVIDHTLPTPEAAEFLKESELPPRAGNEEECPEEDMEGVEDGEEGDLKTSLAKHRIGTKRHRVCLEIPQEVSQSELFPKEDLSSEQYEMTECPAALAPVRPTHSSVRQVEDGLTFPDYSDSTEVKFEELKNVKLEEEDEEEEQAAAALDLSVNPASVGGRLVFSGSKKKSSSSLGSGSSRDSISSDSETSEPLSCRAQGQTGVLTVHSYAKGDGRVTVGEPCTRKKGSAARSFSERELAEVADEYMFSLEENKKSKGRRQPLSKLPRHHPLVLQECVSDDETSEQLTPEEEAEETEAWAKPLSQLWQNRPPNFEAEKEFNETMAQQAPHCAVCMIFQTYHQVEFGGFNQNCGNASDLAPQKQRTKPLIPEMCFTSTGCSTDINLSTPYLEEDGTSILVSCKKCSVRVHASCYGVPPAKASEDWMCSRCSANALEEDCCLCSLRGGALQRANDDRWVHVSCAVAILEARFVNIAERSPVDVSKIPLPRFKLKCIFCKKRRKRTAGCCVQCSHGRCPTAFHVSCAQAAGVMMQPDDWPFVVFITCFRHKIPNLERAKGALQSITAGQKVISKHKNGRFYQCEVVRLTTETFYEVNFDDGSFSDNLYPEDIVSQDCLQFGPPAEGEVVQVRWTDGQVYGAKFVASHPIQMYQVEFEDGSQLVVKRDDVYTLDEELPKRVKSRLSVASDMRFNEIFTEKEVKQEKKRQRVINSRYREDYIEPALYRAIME
BAZ2B inh: inhibitors of human BAZ2B bromodomain; Q9UIF8; AlphaScreen BAZ2B-H3K14Ac peptide displacement; Potency, µM (highest dose often 114 µM), actives largely listed as inhibitors; hit rate 4.4% among 360,000; AID 504333; note: nearly all actives have a fitted effect of over 60% in size
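Protein-peptide AlphaScreen: BAZ2B 50 nM, b-H3K14Ac 50 nM, 1x PBS pH 7.4 + 0.01% Tween-20. Preincubation 30 min RT; cpd 30 min RT (top 110 uM); beads 20 min RT, light-protected.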
Numbers stand for hits; i = inactive; ? = inconclusive; nt = no result shown; ! = not confirmed by another sample; [ ] = dose if it differs, or a comment. Calls come from the whole dose curve; as a rule, active = well fitted curve in the direction sought with a large enough effect; inconclusive = small, poorly fitted or top-dose-only effect, or another doubt; inactive = no such curve, though single readings can be large; an effect the other way counts as inactive or inconclusive.

SMILES	G9a inh	HP1b chromo inh	TDP1 block	Sfp inh	JMJD2A Tudor	BAZ2B inh
COc1ccc(N2CCN(c3oc(COc4ccc(Cl)cc4Cl)nc3C#N)CC2)cc1	?	?	i	i	i	?
COc1ccc(OC)c(C(c2nnnn2C2CCCC2)N2CCN(c3ccccc3F)CC2)c1 (centres undefined)	i	i	i	i	i	50.1µM
Cc1noc(/C=C/c2ccccc2F)c1S(=O)(=O)N1CCC(C(=O)NCC(C)c2ccccc2)CC1 (centres undefined)	i	i	i	nt	i	i
N#CCCn1c(=O)c(-c2ccc(Cl)cc2)nc2cnc(Oc3ccccc3)nc21	i[0.501 µM]	nt	nt	i	nt	nt
O=C(/C=C/c1ccco1)OCn1nnc2ccccc2c1=O	35µM	i	?	i	i	56µM
NNc1nc2sc3c(c2c(=O)n1C1CCCCC1)CCN(Cc1ccccc1)C3	50µM	i	i	i	i	i
CCOc1ccc(N2Cc3ccccc3C2)cc1	2.5µM	i	i	i	i	nt
CCN(CC)C(=O)[C@H]1C[C@H](CC(=O)NC/C=C(\C)CCC=C(C)C)C(=O)N2CCc3c([nH]c4cc(CCC(=O)N(C)C)ccc34)[C@]12C	nt	i	i	nt	i	nt
Cc1ccc(C)c(S(=O)(=O)Nc2ccc3oc(C)c(C(=O)O)c3c2)c1	40µM	50µM	nt	i	50µM	50µM
O=C(O)/C(=C\c1ccco1)NC(=O)c1ccc(Br)o1	nt	i	nt	nt	?	nt
CCNC(=S)N/N=C(\C)c1ccc2ccccc2c1	?	nt	i	i	nt	35µM
O=S(=O)(c1ccc(Br)cc1)c1nnn2c1nc(NCc1ccc3c(c1)OCO3)c1sccc12	i	i	i	nt	i	i
O=S(=O)(c1ccc(F)cc1)N1CCC(N2CCCC2)CC1	?	?	i	i	20µM	?
Cc1ccc(S(=O)(=O)N(C)C)cc1NC(=O)COC(=O)CCC1CCCC1	i[12.7 µM]	i	nt	nt	i	i
COc1cc(SC)ccc1C(=O)N1CCC(Cc2ccccc2)CC1	10µM	nt	i	i	nt	nt
COc1cc(OC)c(NC2(c3ccccc3)C(=O)c3ccccc3C2=O)cc1Cl	13µM	?	i	nt	20µM	22µM
N#Cc1c(/N=C/c2ccc(-c3ccccc3C(=O)O)o2)sc2c1CCCC2	32µM	i	nt	i	79µM	45µM
COc1ccc(S(=O)(=O)N2CCOCC2)cc1NC(=O)COC(=O)C1CC2CCCC(C1)C2=O (centres undefined)	i[12.7 µM]	i	i	i	i	i
CCCCNC(=O)C1CCN(Cc2ccc(OCc3ccccc3)cc2)CC1	11µM	?	i	i	3.5µM	?
Cc1ccc(-n2nc(C(=O)N3CCN(c4ccc(F)cc4)CC3)c(=O)n(C)c2=O)cc1	i	i	i	nt	i	i
CC(=O)c1ccc(OCC(=O)OCC(=O)NCc2ccco2)cc1	i[12.7 µM]	i	i	nt	i	i
COc1cc(-c2nnc(NC(=O)CS(=O)(=O)c3ccc(C)cc3)o2)cc(OC)c1OC	i	i	i	nt	25µM	45µM
CCN1CCN(c2ccccc2NC(=O)c2ccc(-n3cccn3)cc2)CC1	i[0.501 µM]	i	i	nt	i	i
Cn1nc(C(=O)OCC(=O)c2ccc(Cl)cc2)c2ccccc2c1=O	nt	i	i	nt	i	nt
CSc1nsc(N/N=C/c2ccccc2)c1C#N	i	i	i	i	i	i
SMILES	G9a inh	HP1b chromo inh	TDP1 block	Sfp inh	JMJD2A Tudor	BAZ2B inh
Cc1ccc(C(=O)N/N=C/c2ccc(-c3ccccc3[N+](=O)[O-])o2)cn1	i	i	i	?	i	i
COc1ccc(N2CCN(C(c3cccs3)c3nnnn3C3CCCC3)CC2)cc1 (centres undefined)	?	i	i	i	?	?
N=c1oc2cc(O)ccc2cc1C(=O)Nc1ccc(Cl)cc1	?	i	nt	i	i	i
COc1ccc(CCNC(=O)CN2CCCc3ccccc32)cc1OC	56µM	i	i	i	i	i
COc1cc(NC(=O)Cn2cnc(S(=O)(=O)N3CCC(C)CC3)c2)cc(OC)c1OC	i	i	i	i	i	i
CCN(CC)CCOc1nc(C)nc2c1oc1ccccc12	50µM	i	i	i	?	?
COc1ccc(OCCCN(C)Cc2ccccc2)cc1	13µM	?	nt	i	25µM	?
CCOC(=O)c1cc(-c2ccccc2)sc1NC(=O)C(C)N1C(=O)c2ccccc2C1=O (centres undefined)	i	i	i	i	i	i
Cc1ccc(/C=C2/SC(=S)N(CCC(=O)N3CCN(C)CC3)C2=O)cc1	nt	i	i	i	i	i
CCn1c(=O)c(C(=O)NCc2ccccc2)c(O)c2ccccc21	nt	i	nt	i	i	i
CC1(C)Oc2ccc3ccc(=O)oc3c2/C(=C/Nc2ccc(O)cc2)C1=O	i	?	i	i	i[11.4 µM]	i
COc1ccc(N2CCN(C(c3cccc(OC)c3OC)c3nnnn3C3CCCC3)CC2)cc1 (centres undefined)	12.6µM	?	i	i	44.7µM	39.8µM
C[C@@H]1O[C@@H](OCCC(=O)O)[C@H](O)C[C@H]1O	nt	i	i	nt	i	nt
CCc1nc2ccc(C(=O)NCc3ccccc3)cc2nc1CC	i	i	i	i	i	i
O=C(COC(=O)CC1CC2CCC1C2)Nc1ccc(Cl)c(S(=O)(=O)N2CCOCC2)c1 (centres undefined)	i[12.7 µM]	i	i	nt	i	i
COc1ccc(CNC(=O)C2CCN(c3nnc(-n4cccc4CNc4ccc(C)cc4)s3)CC2)c(OC)c1	1.41µM	i	i	nt	i	i
COC(=O)c1c(C)oc2ccc(N(C(=O)c3ccncc3)S(=O)(=O)c3ccc(Br)cc3)cc12	i	i	i	nt	?	i
NC(=O)CC(NC(=O)c1ccccc1)c1ccc(NCC2CC2)c([N+](=O)[O-])c1 (centres undefined)	i[12.7 µM]	i	i	i	i	i
CC(C)NC(=O)C1CCC(Cn2c(=O)c3sccc3n(CC(=O)Nc3ccccc3)c2=O)CC1 (centres undefined)	i	i	i	nt	i	i
CCc1nnc(N/N=C/c2cc(C)c(C)cc2C)n1N	79.4µM	i	nt	i	i	i
O=C(CSc1cccc(C(F)(F)F)c1)NC(=O)NCc1ccco1	i	i	i	i	79.4µM	50.1µM
COc1ccc(N2Cc3cccc(C(=O)N4CCN(C(=O)c5ccco5)CC4)c3C2=O)cc1	45µM	?	11µM	?	50µM	50µM
O=C(c1ccc(Cl)cc1)C1CCN(Cc2ccccc2)CC1	i	i	nt	i	i	i
CS(=O)(=O)C1=NSC2=NC(=O)/C(=C\c3ccc(OC(=O)c4ccco4)c(Br)c3)C(=N)N21	20µM	i	i	i	?	56µM
CC1(C)OCC(CSC2=C(SCC3COC(C)(C)O3)C(=O)c3ncccc3C2=O)O1 (centres undefined)	nt	nt	i	1.3µM	nt	nt
CN(C)CCC[C@@]1(c2ccc(F)cc2)OCc2cc(C#N)ccc21	i	?	i	i	35.5µM	nt
O=C(Nc1ccc(N2CCCC2)cc1)C(c1ccccc1)c1ccccc1	31.6µM	i	i	50.1µM	?	?
Cc1c(C(=O)NCc2ccc(F)cc2)sc2nc3n(c(=O)c12)CCC3	i	i	i	nt	i	i
COC(=O)c1ccc(/C=C/c2ccc3cccc(OC(C)=O)c3n2)cc1	i	i	i	18µM	i	i
C=CCOc1ccc(C2C(C(=O)c3ccco3)=C(O)C(=O)N2CCCN(CC)CC)cc1 (centres undefined)	?	i	i	i	i	i

Compound activity (PubChem BioAssay)
